Results from the supplement of paper PMC6555819.

Legend:
Test in all cases: PBM binding z-score (relative to random genomic background probes); higher = stronger binding; sequences stand for … in GC…GCGATTGACAGCGTAGAATGAAGG
[1] = tested on: PPARg:RXRa DBDmut IVT, anti-RXR (DBD mutation: RXRa K156A/R161A, NR concentration 270 nM, RXRa partner concentration 90 nM)
Outline: (§1)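 The probes on custom Agilent 4×180K protein-binding microarrays were double-stranded, with 34-nt variable regions bearing direct-repeat seeds, single-nucleotide variants, half-site ablations and random human genomic background sequences. Incubation lasted 1 h with ligand-free nuclear receptor dimers in PBS pH 7.4, 2% milk, 0.02% Triton X-100, 1 mM DTT, 0.2 mg/mL BSA and 0.4 mg/ml salmon testes DNA. Antibodies against each partner (one per run) detected bound dimers, and fluorescence scans were regression-normalized. Binding z-scores take the random background probes as reference.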

[2] = tested on: PPARg:RXRa IVT, anti-PPARg (NR concentration 270 nM, RXRa partner concentration 90 nM)
Outline: as §1

[3] = tested on: PPARg DBDmut:RXRa IVT, anti-PPARg (DBD mutation: PPARg1 K132A/R137A, NR concentration 270 nM, RXRa partner concentration 90 nM)
Outline: as §1

[4] = tested on: PPARg DBDmut IVT, anti-PPARg (DBD mutation: PPARg1 K132A/R137A, NR concentration 270 nM)
Outline: as §1

[5] = tested on: PPARg homodimer (NR concentration 180 nM)
Outline: as §1

[6] = tested on: PXR:RXRa (NR concentration 270 nM, RXRa partner concentration 90 nM)
Outline: as §1

[7] = tested on: PXR homodimer (NR concentration 270 nM)
Outline: as §1

[8] = tested on: RARa:RXR (NR concentration 270 nM, RXRa partner concentration 90 nM)
Outline: as §1

[9] = tested on: RARa homodimer (NR concentration 270 nM)
Outline: as §1

[10] = tested on: RARb:RXRa (NR concentration 270 nM, RXRa partner concentration 90 nM)
Outline: as §1

[11] = tested on: RARb homodimer (NR concentration 270 nM)
Outline: as §1

[12] = tested on: RARg:RXRa (NR concentration 270 nM, RXRa partner concentration 90 nM)
Outline: as §1

[13] = tested on: RARg homodimer (NR concentration 270 nM)
Outline: as §1

[14] = tested on: RXRa DBDmut IVT, anti-RXR (DBD mutation: RXRa K156A/R161A, NR concentration 90 nM)
Outline: as §1

[15] = tested on: RXRa homodimer (NR concentration 180 nM)
Outline: as §1

[16] = tested on: THRa:RXRa (NR concentration 90 nM, RXRa partner concentration 90 nM)
Outline: as §1

[17] = tested on: THRa homodimer (NR concentration 90 nM)
Outline: as §1

[18] = tested on: VDR homodimer (NR concentration 270 nM)
Outline: as §1

Sequence	PBM binding z-score [1]	PBM binding z-score [2]	PBM binding z-score [3]	PBM binding z-score [4]	PBM binding z-score [5]	PBM binding z-score [6]	PBM binding z-score [7]	PBM binding z-score [8]	PBM binding z-score [9]	PBM binding z-score [10]	PBM binding z-score [11]	PBM binding z-score [12]	PBM binding z-score [13]	PBM binding z-score [14]	PBM binding z-score [15]	PBM binding z-score [16]	PBM binding z-score [17]	PBM binding z-score [18]
CGTCCAAGGTCAGCAGGTCAGTGAAAGCGACGTG	2.94	3.8	0.0823	-0.0279	3.81	3.7	0.523	4.76	0.465	5.34	5.12	6.35	6.64	2.54	4.82	4	2.28	1.77
ACAGACAGGTGAGTGAAGGTAAATCAGCTGGACG	0.437	0.547	-0.117	0.0853	0.0194	-0.359	-0.168	0.0806	-0.397	0.388	-0.00718	0.297	0.417	-0.64	0.24	1.31	-0.577	-0.366
CCTACTGGGCCAAGGTCATTGTTCAGTCAAAGCA	3.1	4.53	1.57	-0.159	3.54	3.62	1.49	3.79	-0.126	3.25	3.27	3.46	2.71	1.59	2.91	3.45	2.72	3.17
ACTATTAGTTGACTTAGGTCAACCGATACGACGC	0.95	1.72	1.38	1.44	2.81	2.2	1.29	2.59	1.55	2.73	3.31	2.8	2.9	1.07	2.17	3.47	2.98	1.41
ATATGTAGGTTATGGGGTCATTCAGTTTGCGCAT	7.59	7.35	1.83	2.58	3.35	6.12	11.7	6.45	2.37	3.54	4.16	5.29	3.67	2.9	6.67	4.35	4.19	7.28
ATCGAAAGGTCGACGAGGTCAGTATACACCGTTT	1.29	2.59	1.42	0.928	2.73	5.77	9.23	5.2	1.54	4.56	4.63	5.73	5.72	2.48	5.75	4.67	2.54	4.57
CCGACTGGGGCAAGGTTACCATGACGCACAGCCA	2.69	3.49	-0.7	-0.368	0.811	0.221	-0.439	0.851	-0.183	1.62	1.41	1.07	1.09	-0.669	1.13	1.21	0.0571	-0.0501
TCATATAGATAATACAGGTGAAAGTCGGCATCTA	2.86	1.53	1.59	1.15	0.855	0.717	0.495	1.04	2.03	0.481	0.362	0.456	0.632	2.07	1.02	0.394	0.216	0.608
ATCTCTAGGTAACAAAGTTCAGTGAATGCCGAAC	3.03	3.03	1.17	0.837	1.24	2.36	2.09	1.61	0.834	2.4	2.76	2.04	1.99	0.878	1.36	1.56	0.601	2.02
CCTAGCAGGACAGGGTCACTCAAGCATTTCGCTT	0.172	1.08	-2.12	-1.5	1.08	2.84	0.281	3.62	0.381	2.57	2.77	3.14	2.23	1.06	3.54	3.19	1.44	1.5
TGTCCAAGTTCAAAGGTAACGTAAGTATCCACAC	-0.319	1.81	1.26	1.32	1.85	4.87	3.45	5.04	0.541	3.42	2.25	4.05	3.45	4.24	5.21	3.05	0.0637	4.33
AGACAAAGTTCACTAGGTAACGTAAGATTCAGCT	2.37	4.14	1.01	0.842	1.94	3.7	2	2.91	0.576	4.83	3.8	4.72	5.53	4.31	3.69	2.09	-0.00149	3.48
CAAACTAGGTCACCGGAACGTCAAAGTCCGCATG	8.6	8.71	3.6	1.58	2.42	1.83	0.254	2.67	0.352	4.31	3.74	4.82	5.62	1.46	3.86	3.55	1.88	1.08
CCTTACGGGTCACTGACATGTTATAGCATTTGGA	3.55	4.1	1.46	0.945	1.83	3.22	0.262	4.06	1.38	4.06	3.05	4.89	4.58	2.2	5.13	2.61	0.312	1
ATCTCTAGGTAACCATGTTCAGTGAATGCCGAAC	3.64	2.88	0.786	1.37	0.698	0.218	0.202	0.406	0.844	0.355	0.332	0.315	0.421	0.392	0.272	0.812	0.66	0.0942
CGAACTAGGTCATCCAGGACAGTGACTACATTGA	8.16	8.47	4	0.771	3.18	1.88	1.13	2.32	0.438	3.95	3.11	4.13	4.54	2.28	2.93	3.77	2.2	1.69

Sequence	PBM binding z-score [1]	PBM binding z-score [2]	PBM binding z-score [3]	PBM binding z-score [4]	PBM binding z-score [5]	PBM binding z-score [6]	PBM binding z-score [7]	PBM binding z-score [8]	PBM binding z-score [9]	PBM binding z-score [10]	PBM binding z-score [11]	PBM binding z-score [12]	PBM binding z-score [13]	PBM binding z-score [14]	PBM binding z-score [15]	PBM binding z-score [16]	PBM binding z-score [17]	PBM binding z-score [18]
TCATATAGGTAAAGGTGAAAATCGAACGATATGA	3.76	4.08	1.54	1.02	0.818	0.873	0.241	1.5	0.976	1.73	0.939	1.56	1.28	0.781	1.98	0.991	-0.415	-0.256
AGAATGAGGTTAAGATAAGGGAAACAGAATACAT	2.37	2.34	1.82	1.35	1.38	1.12	0.744	1.8	1.27	1.83	1.07	2.11	1.69	0.785	2.6	2.71	1.05	0.183
AGAACGAGGGCAGTGAGTTGATAGCACGGGTGGC	2.18	1.32	0.223	-0.247	-0.315	0.372	2	-0.326	-0.462	1.6	0.73	0.413	0.886	1.24	0.269	0.176	-0.413	2.23
CCTGCTATGTCAATGGTCAGCTAAAGCAGCTCGC	0.388	0.02	-1.09	-1.11	-0.369	-0.209	-0.703	-0.142	-0.762	0.77	0.33	0.00581	0.0986	0.386	-0.174	-0.688	-0.637	-0.777
TCTTGTAGATCAATGGTTAAGAAAGCCGAAGCCT	1.89	0.567	0.47	0.225	-0.106	0.039	-0.283	0.142	0.324	-0.236	-0.529	-0.0652	-0.444	0.768	0.123	-0.193	-0.412	-0.25
AGAATGAGGTTATACGTCGATCAGGGAAGAAAGT	2.6	2.09	0.671	0.354	0.876	0.925	0.396	1.51	0.313	1.34	0.644	1.73	0.993	1.69	2.07	2.01	0.495	0.866
GATACAGGGTAAAGGCCAGAGTACGCGTATTGAT	1.02	2.64	0.254	-0.000144	0.5	0.017	-0.0145	0.137	-0.111	1.18	0.909	0.831	0.93	-0.389	0.877	0.316	-0.482	-0.0194
TGTCAAAGTTGAAAGGTAACGTAAGTATCCACAC	-0.206	3.18	0.664	0.491	0.376	1.38	0.066	2.56	0.0354	2.15	1.36	2.23	1.4	-0.369	2.69	1.77	-0.382	-0.281
CTCGAAAGGTCGTGCTCAGGTGAGTGTACCAAAC	1.29	1.94	-0.0151	0.438	1.83	3.52	0.0812	4.32	0.202	4.01	3.22	5.21	4.01	2.21	4.95	4.11	1.21	1.26
TAGCCTAGGTCATTAAGGGGCCAGTATAGAAAGC	1.56	2.58	0.422	0.198	0.937	1.36	-0.202	2.18	0.00876	3.64	3.1	5.12	3.99	1.36	2.52	2.9	0.623	0.937
TCTTGTAGATCAACAGGAGGTTAAGAAGGATCGA	1.57	0.719	0.516	0.84	-0.0308	0.778	-0.0185	0.915	-0.325	0.474	0.431	0.952	0.15	0.27	1.09	0.94	-0.619	-0.0476
TTACCAAGGTGAAGGTGGTTGATCCCTCTGTAGA	1.73	2.52	-0.348	-0.272	0.43	0.325	-0.346	0.45	-0.245	1.37	0.653	0.26	0.431	-0.51	0.689	1.78	0.829	-0.454
CTACCAAGGTGAACAAGGTCATTGATTACTATTC	3.07	4.07	0.536	0.17	2.29	4.92	6.61	4.44	1.19	3.53	3.82	3.75	3.4	2.28	4.27	4.18	3.41	4.4
CTACCAATGTGAACAAGGTCGTTGATTACTATTC	0.604	0.639	0.446	0.752	0.968	1.99	1.41	1.89	1.01	0.831	1.33	0.629	0.564	1.83	1.08	2.17	1.33	2.32
AATACAAGGTCACTAGGCCAGAGTAGGTACGAAT	4.85	6.56	2.9	1.98	3.01	3.63	0.919	4.05	1.19	5.31	4.18	5.73	6.29	3.29	5.53	3.95	2.4	2.75
